# From PubChem BioAssay AID1347416 (National Center for Advancing Translational Sciences (NCATS), 2020)
# The campaign covered roughly 4,100 compounds. About 1,600 (39%) were called active. About 25% were inconclusive and are not listed. The call rests on the fitted dose curve; in most records, active means well fitted inhibition curve with a large enough effect; inconclusive means small, poorly fitted or top-dose-only effect; inactive means no such curve, though single readings can be large or run the other way. The list shows a part of the results. Entries that show only a call come without a potency.
# Assay: qHTS Validation assay for Inhibitors of Plasmodium falciparum Dd2 growth in vitro; further: nearly all actives have a fitted effect of over 70% in size
# Details: P. falciparum Dd2 in RBCs, SYBR Green growth, 72 h; series mostly up to 28.7 µM
# Method in brief: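 P. falciparum Dd2-infected red blood cells (2.5% hematocrit, 0.3% parasitemia) grown 72 h at 37 °C under 5% O2 with compounds in a titration, 29 uM to 0.5 nM final. Growth read as SYBR Green-1 fluorescence after ~16 h lysis; artesunate 300 nM as positive control.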
# Potency means the concentration at half of the fitted maximal effect.
row,SMILES,Potency
1,Cc1ccc(Cl)cc1NC(=O)c1nnn(Cc2ccccc2)c1N,inactive
2,N=c1ccn(Cc2ccc(Cl)cc2Cl)cc1,8.41 µM (active)
3,CC(C)c1ccccc1Oc1c(C(F)(F)F)oc2c(CN3CCN(C)CC3)c(O)ccc2c1=O,0.668 µM (active)
4,CCCCN(C)CCNC(=O)c1cc2c(-c3cccc(OC)c3)nn(C)c2s1,6.68 µM (active)
5,O=C(Nc1ccc(Cl)cc1)c1nc2c(o1)CCN(Cc1ccc(F)cc1F)CC2,inactive
6,CCC(=O)N1CCc2cc(Br)cc(S(=O)(=O)N3CCCCC3CC)c21 (stereo not given),1.06 µM (active)
7,CCOC(=O)c1[nH]c(C)c(CCC(=O)N2CCN(c3cc(Cl)ccc3C)CC2)c1C,1.19 µM (active)
8,CCOC(=O)Cn1c2c(c(=N)c3c1CCC3)CCC2,inactive
9,O=C(NCc1nnc2ccc(-c3ccccc3)nn12)c1cc(Cl)ccc1F,inactive
10,COc1cc(SC)ccc1C(=O)N[C@H]1CCN2C(=O)N(c3ccc(Cl)cc3)C(=O)[C@@H]2C1,inactive
11,CN1CCN(c2cc(=O)c3ccnc(N4CCOCC4)c3o2)CC1,inactive
12,Cc1noc(-c2ccn3c(CNC(=O)c4ccncc4)nnc3c2)n1,inactive
13,O=C(NN1C(=O)C2C(C1=O)C1C=CC2C12CC2)c1cccnc1 (stereo not given),inactive
14,CCCN1CCN(CCCNC(=O)c2ccc3c(c2)sc2nc(-c4ccc(OC)cc4)cn23)CC1,4.73 µM (active)
15,Oc1ccc(Cl)cc1CNCC1CCCCC1,4.22 µM (active)
16,COc1ccccc1Oc1ncccc1CNCc1c(F)cccc1Cl,inactive
17,CN(CC1CCOC1)C(=O)Nc1ccc(Br)cc1 (stereo not given),inactive
18,Oc1cc(NCc2ccc(F)cc2)cc2cccnc12,4.73 µM (active)
19,CC(=O)Nc1ccc(CN2CC(Oc3ccc(F)c(C)c3)C2)cc1,inactive
20,COc1ccccc1NC(=O)C(=O)NCCc1csc(-c2cccc(F)c2)n1,inactive
21,O=C(NC1C[C@H]2CC[C@@H](C1)N2C(=O)c1ccco1)c1ccncc1 (stereo not given in full),inactive
22,COc1ccc(CN2CCCn3nc(C)c(-c4ccccc4Oc4ccccc4)c32)cc1O,9.44 µM (active)
23,Cc1noc(C(C)N(C)C(=O)c2cc(COc3ccccc3F)[nH]n2)n1 (stereo not given),inactive

row,SMILES,Potency
1,Cc1ccc(-c2csc3nc[nH]c(=O)c23)c(C)c1,inactive
2,Cc1ccccc1C1C(C#N)=C2N=C(N)c3c(sc4c3CCCCC4)N2C2=C1C(=O)CCC2 (stereo not given),2.66 µM (active)
3,CC(C)Oc1ccc2c(NC(=O)c3ccn(C)n3)nn(CC(F)(F)F)c2c1,inactive
4,Cc1nc(-c2cccc(Cl)c2)n(CC(=O)Nc2ccc(C(F)(F)F)cc2)c(=O)c1CCO,13.3 µM (active)
5,Cc1ccc(CN2CCc3nc(C(=O)Nc4nc(C)cs4)oc3CC2)cc1,inactive
6,CC1(c2ccccc2)N(Cc2ccc(O)cc2)C(=O)OC12CCN(Cc1c[nH]c3ccccc13)CC2 (stereo not given),5.31 µM (active)
7,CC(C)c1ccc(N2CC(C(=O)NCc3cncn3C3CC3)CC2=O)cc1 (stereo not given),inactive
8,COc1ccccc1NC(=O)C1=C(C)Nc2ncnn2C1c1ccccc1C(=O)O (stereo not given),inactive
9,Cc1noc(C)c1-c1nccc2c(=O)cc(N(C)c3ccccc3)oc12,17.2 µM (active)
10,OC(CN1CCC(Cc2ccc(F)cc2)CC1)c1ccc(Cl)cc1 (stereo not given),inactive
11,COc1ccc([S+](=O)([O-])N2CCC(N3Cc4cccn4C3=O)CC2)cc1,inactive
12,CC(=O)N1CCN([C@H]2[C@@H]3OC[C@@H](O3)[C@@H](NC(=O)Nc3ccc(F)cc3)[C@@H]2O)CC1,inactive
13,O=S(=O)(c1ccc(F)cc1)N1CCN(C(=S)NC2CC2)CC1,3.35 µM (active)
14,CCC(C)c1ccc(O)c(NC(=O)c2cncc(Br)c2)c1 (stereo not given),2.99 µM (active)
15,COc1nc2ccccc2nc1CCC(=O)N[C@H]1COC[C@H]1Cc1cc(C)no1,inactive
16,COc1ccc(-c2noc(-c3cccn3CC(=O)Nc3cccc(Cl)c3C)n2)cc1F,inactive
17,CCC(=O)C1=C(c2ccc(OC)c(OC)c2)N(C(=O)CC)n2c(CC)nnc2S1,4.73 µM (active)
18,CCOc1ccc(-n2c(SCC(N)=O)nc3sc4c(c3c2=O)CCN(C)C4)cc1,15 µM (active)
19,CC(CCc1ccccc1)NCC(O)c1cccc([N+](=O)[O-])c1 (stereo not given),0.473 µM (active)
20,CCOC(=O)N1CCN(c2nc3ccccn3c(=O)c2C=O)CC1,inactive
21,O=C(Nc1ccncc1)c1cc(-c2cccc(Br)c2)nc2ccccc12,13.3 µM (active)
22,O=C1Nc2ccc(-c3ccccc3F)cc2C(=O)N2CCN(C(=O)c3ccccc3)C[C@H]12,inactive
23,O=C(Nc1cc(C(F)(F)F)cc(C(F)(F)F)c1)Nc1cnn(-c2ccc([N+](=O)[O-])cc2)c1C(F)(F)F,6.68 µM (active)

row,SMILES,Potency
1,CCc1nc2c(c(-c3ccc(O)cc3)n1)CCN(Cc1ccccc1C(F)(F)F)CC2,2.99 µM (active)
2,O=C1CO[C@H]2CCN(Cc3ccc(O)cc3)CC[C@@H]2N1c1ccccc1,inactive
3,O=S(=O)(c1cccc(F)c1)N1CCC2(CC1)CC(Cc1nc(C3CC3)no1)CCO2 (stereo not given),inactive
4,Cc1ccccc1C(=O)Nc1cccc(-c2nc3cccnc3s2)c1,inactive
5,CNC(=O)[C@@H](c1ccc(Cl)cc1)N1CCC[C@H]1C(=O)N1CC[C@@H](O)C1,inactive
6,COc1ccc(-c2cc3c(=O)n(CCNC(=O)c4c(F)cccc4Cl)ccn3n2)cc1,inactive
7,O=C(Nc1ccncc1)Nc1ccc(Cl)cc1,10.6 µM (active)
8,c1ccc(Cn2c(Sc3nnnn3-c3ccccc3)nnc2-c2ccccc2)cc1,7.5 µM (active)
9,Cc1ccc(NC2=C(c3ccc(C(F)(F)F)cc3)C(=O)c3ccccc32)cc1F,1.88 µM (active)
10,Cc1ccc(OCC(=O)N2CCC(c3noc(-c4ccccn4)n3)C2)cc1 (stereo not given),inactive
11,Cc1ccc(Oc2c(C)nc(-c3ccccc3)[nH]c2=O)cc1,5.31 µM (active)
12,O=C(NC1CCN(c2cnn(CC3CC3)c(=O)c2)CC1)c1ccc2c(c1)OCO2,inactive
13,CCc1cccc(NC(c2nnc(-c3ccccc3)o2)c2ccc(F)cc2Cl)c1 (stereo not given),6.68 µM (active)
14,CC1CC(C)CN(C(=O)CCNC(=O)c2ccccc2Cl)C1 (stereo not given),inactive
15,CC(=O)Nc1cc[n+](C(C)C(=O)c2ccc(Br)cc2)cc1 (stereo not given),inactive
16,CCOC(=O)N1CCN(C(=O)c2ccccc2-c2ccccc2)CC1,inactive
17,O=C(COc1ccccc1)N1CCCC(n2cc(-c3nc(C4CC4)no3)nn2)C1 (stereo not given),inactive
18,COc1ccc(N2CCN(Cc3cc4c(cc3O)CCC4)CC2)cc1,16.8 µM (active)
19,COc1ccc(NC(=O)O[C@@H]2CC[C@]3(C)C(CC[C@@H](O)[C@H]3CC(=O)NCc3ccccc3OC)[C@]2(C)CO)cc1 (stereo not given in full),6.68 µM (active)
20,CN(Cc1ccc(-n2cccn2)cc1)CC1CCN(CCc2ccc(F)cc2)CC1,10.6 µM (active)
21,CN(C)c1cc[n+](Cc2ccccc2)cc1,10.6 µM (active)
22,COc1cc2c(Nc3ccc(Br)cc3F)ncnc2cc1OCC1CCN(C)CC1,5.96 µM (active)
23,COc1ccccc1Nc1c2c(nc3ccc(NC(=O)/C=C/c4cccc(OC)c4OC)cc13)CCCC2,5.96 µM (active)

row,SMILES,Potency
1,O=C(/C=C/c1ccco1)NC(=S)Nc1ccccc1N1CCCC1,2.66 µM (active)
2,CCn1cc(C(=O)N2CCN(c3cccc(C)c3)C(C)C2)c(=O)c2cc(S(=O)(=O)N3CCOCC3)ccc21 (stereo not given),inactive
3,CCC1Oc2ccc(NC(=O)COC)cc2CN(Cc2ccc(F)cc2)C1=O (stereo not given),inactive
4,CCN1CCN(c2cc(C)c3cc(NC(=O)/C=C/c4cccc(OC)c4OC)ccc3n2)CC1,5.96 µM (active)
5,COc1ccc(-c2noc(-c3cccn3CC(=O)Nc3ccccc3C)n2)cc1F,5.31 µM (active)
6,Nc1nonc1-n1nnc(C(=O)N/N=C/c2ccc(Cl)cc2)c1-c1ccc2c(c1)OCO2,0.376 µM (active)
7,N#Cc1ccc(NC(=O)Nc2ccc(Cl)cc2)cc1,5.31 µM (active)
8,COc1ccc(-c2noc(-c3cccn3CC(=O)Nc3cc(C)ccc3C)n2)cc1F,inactive
9,Cc1ccc2nc(-c3ccc(O)c(O)c3)cn2c1,13.3 µM (active)
10,COc1ccc(-n2nc3ccc(N)cc3n2)cc1Cl,inactive
11,CCN(CC)CCNC(=O)C12CCCC=C1N(Cc1ccccc1)C(=O)CC2 (stereo not given),8.41 µM (active)
12,N#Cc1ccc(CN2CCc3n[nH]c(=O)n3CC2)cc1,inactive
13,COc1ccc(NC(=O)c2ccc(-c3nnc4ccc(NC(=O)C5CCC5)cn34)cc2)cc1,4.22 µM (active)
14,CCc1noc(-c2cccn3c(CNC(=O)c4cccc(F)c4)nnc23)n1,inactive
15,Cc1ccc(S(=O)(=O)Nc2cc(=O)[nH]c(SCC(=O)Nc3cccc(C)c3)n2)cc1,inactive
16,CN(Cc1ccc(C2CC(=O)Nc3n[nH]c(C4CCC4)c32)o1)S(C)(=O)=O (stereo not given),inactive
17,Cn1cc(C(=O)N2CCN(c3ccccc3)CC2)c(=O)c2cc(S(=O)(=O)N3CCCC3)ccc21,inactive
18,Cc1cccc(NC(=O)Cn2c(C)c(C#N)c3ccccc32)c1C,5.96 µM (active)
19,COc1ccc(CNC(=O)CC[C@@H]2CNC(=O)[C@@H]3C[C@H](NCc4ccccc4)CN23)cc1,inactive
20,CCn1c(SCC(=O)NNC(=O)Cc2ccccc2)nnc1-c1ccncc1,inactive
21,Cc1nc(NCc2ccccc2)[nH]c(=O)c1CCC(C)C,inactive
